The nature of assay [1]: qHTS assay to identify small molecule agonists of the peroxisome proliferator-activated receptor delta (PPARd) signaling pathway - cell viability counter screen (AID 743211). Further: nearly all actives have a fitted effect of over 55% in size. Further: potency means the concentration at half of the fitted maximal effect. The gist of the method: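 qHTS cell viability: PPARd-bla HEK293H; 17 h cpd, 37C; CellTiter-Glo, luminescence at 30 min RT.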
On the technique in general: In qHTS, concentration-response curves come from the screen itself.

Assay [2] concerns the target Peroxisome proliferator-activated receptor delta (Homo sapiens) (UniProt Q03181). Kind of assay: qHTS assay to identify small molecule agonists of the peroxisome proliferator-activated receptor delta (PPARd) signaling pathway (AID 743212; calls by dose curve). The gist of the method: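 A PPARd-bla HEK293H line with beta-lactamase under an Upstream Activator Sequence is treated with compounds at 37 C. Substrate loading for 2 h at room temperature precedes the fluorescence measurement.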

The nature of assay [3]: qHTS assay to identify small molecule antagonists of the peroxisome proliferator-activated receptor delta (PPARd) signaling pathway - cell viability counter screen (AID 743213). Further: nearly all actives have a fitted effect of over 50% in size. Further: potency means the concentration at half of the fitted maximal effect. In a few lines:
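PPARd-bla HEK293H cells (3000/well) got compound plus 300 nM L165041 agonist for 17 h at 37 C. Viability in the same wells came from CellTiter-Glo luminescence after 30 min at room temperature.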

Assay [4] concerns the target Peroxisome proliferator-activated receptor delta (Homo sapiens) (UniProt Q03181). Kind of assay: qHTS assay to identify small molecule antagonists of the peroxisome proliferator-activated receptor delta (PPARd) signaling pathway (AID 743215; active means well fitted inhibition curve with a large enough effect in the signal ratio in the repeat runs, not every such curve was filed as active; the % refers to the signal ratio;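 further: cells stimulated with agonist L165041 at 300 nM final during compound exposure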; further: potency means the concentration at half of the fitted maximal effect). The gist of the method: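 With L165041 present at 300 nM final, compounds were incubated 17 h at 37 C on PPARd UAS-bla HEK293H cells. A FRET-based beta-lactamase substrate was then applied for 2 h at room temperature and fluorescence intensity recorded.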

Assay [5] is described as follows: qHTS assay to identify small molecule agonists of the farnesoid-X-receptor (FXR) signaling pathway - cell viability counter screen (AID 743218). Further: nearly all actives have a fitted effect of over 45% in size. Further: potency means the concentration at half of the fitted maximal effect. In a few lines:
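After 16 h at 37 C with test compounds, FXR-bla HEK 293T cells were given LiveBLAzer B/G substrate for 2 h at RT and then CellTiter-Glo; luminescence was taken after 30 min.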

The nature of assay [6]: qHTS assay to identify small molecule antagonists of the farnesoid-X-receptor (FXR) signaling pathway - cell viability counter screen (AID 743221; active means well fitted cell-killing curve with a large enough effect in the repeat runs, not every such curve was filed as active; further: nearly all actives have a fitted effect of over 50% in size; further: potency means the concentration at half of the fitted maximal effect). The gist of the method: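 After a 5 h settling period, FXR-bla HEK 293T cells receive compound and chenodeoxycholic acid (50 uM final) and incubate 16 h at 37 C; CellTiter-Glo luminescence, read after 30 min at room temperature, reports cell viability.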

The target of assay [7] is Bile acid receptor (Homo sapiens) (UniProt Q96RI1). Kind of assay: qHTS assay to identify small molecule antagonists of the farnesoid-X-receptor (FXR) signaling pathway (AID 743217; active means well fitted inhibition curve with a large enough effect in the signal ratio in the repeat runs, not every such curve was filed as active; the % refers to the signal ratio). The gist of the method:
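In this cell-based antagonist screen, inhibition of CDCA-driven (50 uM final) UAS-beta-lactamase expression in HEK 293T cells was measured by FRET fluorescence following 16 h compound exposure at 37 °C.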

The target is the same in assay [8]. Kind of assay: qHTS assay to identify small molecule agonists of the farnesoid-X-receptor (FXR) signaling pathway (AID 743220; active means well fitted activation curve with a large enough effect in the signal ratio in the repeat runs, not every such curve was filed as active; the % refers to the signal ratio). The gist of the method:
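Beta-lactamase reporter under UAS control in GeneBLAzer FXR HEK 293T cells (5000/well) measured with LiveBLAzer FRET substrate after 2 h at room temperature. Compound exposure lasted 16 h at 37C.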

Assay [9] deals with Vitamin D3 receptor (Homo sapiens) (UniProt P11473). Kind of assay: qHTS assay to identify small molecule agonists of the vitamin D receptor (VDR) signaling pathway (AID 743222; calls by dose curve). The gist of the method:
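VDR-bla cells were seeded, left 4 h, treated with compounds in DMSO for 16 h, incubated 2 h at RT with B/G FRET substrate, and read for fluorescence.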

Assay [10] shares this target. Kind of assay: qHTS assay to identify small molecule antagonists of the vitamin D receptor (VDR) signaling pathway (AID 743223; active means well fitted inhibition curve with a large enough effect in the signal ratio in the repeat runs, not every such curve was filed as active; the % refers to the signal ratio). In a few lines:
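Reporter line VDR-bla; stimulus 1alpha,25-(OH)2 vitamin D3, 3 nM final; compound co-addition, 16 h 37C/5% CO2; LiveBLAzer B/G substrate 2 h RT; fluorescence intensity.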

Values joined by “and” are separate entries in the source; they are usually repeats but may differ in a detail not shown here. Identical values can stand only once. Results filed as inconclusive are left out. A structure can be active in one record and inactive in another. Active and inactive are the calls of the source. Unless noted, the call rests on the fitted dose curve; in most records, active means well fitted curve in the direction sought with a large enough effect in the repeat runs; inconclusive means weak or mixed curves; inactive means no such curve, though single readings can be large; an effect the other way counts as inactive or inconclusive.

Sequence of Bile acid receptor (Homo sapiens) (Q96RI1 whole entry, looked up): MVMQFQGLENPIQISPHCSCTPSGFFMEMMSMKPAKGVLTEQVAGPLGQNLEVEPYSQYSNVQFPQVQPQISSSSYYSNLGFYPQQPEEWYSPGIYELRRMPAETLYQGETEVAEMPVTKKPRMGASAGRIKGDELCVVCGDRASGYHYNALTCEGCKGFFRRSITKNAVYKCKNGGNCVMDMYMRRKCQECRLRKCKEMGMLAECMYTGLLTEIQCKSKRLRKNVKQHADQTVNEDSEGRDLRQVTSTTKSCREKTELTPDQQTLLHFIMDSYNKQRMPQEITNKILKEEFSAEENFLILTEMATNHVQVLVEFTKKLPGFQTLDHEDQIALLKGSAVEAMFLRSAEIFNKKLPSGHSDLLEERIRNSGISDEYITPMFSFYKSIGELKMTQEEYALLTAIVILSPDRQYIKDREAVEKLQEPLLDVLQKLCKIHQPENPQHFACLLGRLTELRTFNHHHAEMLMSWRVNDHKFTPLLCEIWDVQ
Sequence of Vitamin D3 receptor (Homo sapiens) (P11473 whole entry, looked up): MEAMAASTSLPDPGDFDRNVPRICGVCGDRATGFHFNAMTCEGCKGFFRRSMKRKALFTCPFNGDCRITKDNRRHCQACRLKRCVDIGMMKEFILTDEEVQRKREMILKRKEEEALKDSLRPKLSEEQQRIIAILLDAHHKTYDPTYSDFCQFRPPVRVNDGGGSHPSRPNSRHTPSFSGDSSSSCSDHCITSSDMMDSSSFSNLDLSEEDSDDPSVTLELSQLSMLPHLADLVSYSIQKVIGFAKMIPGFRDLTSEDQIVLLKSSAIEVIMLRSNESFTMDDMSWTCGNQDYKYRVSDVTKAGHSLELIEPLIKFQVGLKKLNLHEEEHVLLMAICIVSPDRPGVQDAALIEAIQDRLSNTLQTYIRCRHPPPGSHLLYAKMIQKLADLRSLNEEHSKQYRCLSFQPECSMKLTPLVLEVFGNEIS
Sequence of Peroxisome proliferator-activated receptor delta (Homo sapiens) (Q03181 whole entry, looked up): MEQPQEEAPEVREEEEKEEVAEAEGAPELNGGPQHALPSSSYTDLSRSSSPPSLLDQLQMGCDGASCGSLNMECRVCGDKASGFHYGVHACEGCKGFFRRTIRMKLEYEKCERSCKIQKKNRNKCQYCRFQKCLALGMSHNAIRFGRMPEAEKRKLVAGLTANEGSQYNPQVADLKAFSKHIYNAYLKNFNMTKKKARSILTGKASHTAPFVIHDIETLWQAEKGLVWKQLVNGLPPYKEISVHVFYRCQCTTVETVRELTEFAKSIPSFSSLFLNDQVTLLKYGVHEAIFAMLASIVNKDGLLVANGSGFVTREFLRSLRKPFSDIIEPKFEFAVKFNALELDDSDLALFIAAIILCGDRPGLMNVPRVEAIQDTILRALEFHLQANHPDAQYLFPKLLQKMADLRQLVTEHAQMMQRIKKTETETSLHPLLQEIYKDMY

On to `C[C@H]1O[C@H](OC2[C@@H](O)[C@@H](O)C(O)[C@H](O)[C@H]2O)[C@@H](N)C[C@@H]1N=C(N)C(=O)O` (some centres undefined), for which the Potency result in assay [1], in assay [3], in assay [4], in [5] and in assay [6] was “inactive” throughout. Also, in assay [2], the compound was classed as inactive.

As to `O=C(O)c1cc(Cl)ccc1Cl`, the Potency entry in assay [1], in assay [3], in assay [4], in assay [7], in assay [5] and in assay [6] was “inactive” each time. Also, the Potency result in [10] is “inactive”. The outcome in assay [2], in [8] and in assay [9] was inactive.

In the case of `C[N+](C)(C)CC1CO1` (centres undefined), the Potency result in [1], in [3], in assay [4], in assay [5] and in assay [6] was “inactive” throughout. Besides, the outcome in [2] was inactive.

Take `CN(C)c1ccc(N=O)cc1`: the Potency is 43.6 µM (active) in assay [1]; 43.6 µM (active) in assay [3]; 21.9 µM (active) in assay [4]; “inactive and 49 µM (active)” in [5]. For the same compound, the compound was called inactive in assay [2] and in [8]. The Potency entry in assay [7], in assay [6] and in [10] was “inactive” each time.

Take `Cc1ccc(N)c(C)c1`: the Potency result in assay [1], in [3], in [4], in assay [7], in [6] and in assay [10] was “inactive” throughout. Besides, the outcome in assay [2] and in [8] was inactive.

On to `c1ccc2sc(SNC3CCCCC3)nc2c1`, for which the Potency result in assay [1], in assay [3], in [4], in assay [7], in assay [5] and in assay [6] was “inactive” throughout. Moreover, the Potency entry in [10] is “inactive”. Further, the result in assay [2] and in assay [8] was inactive.

Consider `CN(C1CCCCC1)C1CCCCC1`, for which the Potency result in assay [1], in [3], in assay [4], in assay [5], in assay [6] and in [10] was “inactive” each time. The result in assay [2] and in assay [9] was inactive.

On to `COC1=CC(=O)O[C@@H](/C=C/c2ccc3c(c2)OCO3)C1`, for which the Potency entry in assay [1], in assay [3], in assay [4], in assay [5] and in [6] was “inactive” throughout. In assay [2], the compound was called inactive.

In the case of `NC(=S)c1c(Cl)cccc1Cl`, the Potency entry in assay [1], in assay [3], in [4], in assay [5] and in assay [6] was “inactive” in each case. Besides, the call in [2] was inactive.

Consider `CCCN(CCOc1c(Cl)cc(Cl)cc1Cl)C(=O)n1ccnc1`, for which the Potency entry in assay [1], in assay [3], in assay [4], in assay [7], in assay [5] and in [6] was “inactive” throughout. Besides, the compound was classed as inactive in assay [2] and in assay [8].

For the compound `O=CC=O`, the Potency entry in assay [1], in [3], in assay [4], in assay [5] and in assay [6] was “inactive” in each case. The compound was classed as inactive in [2].

With `c1ccc2c(c1)sc1ccccc12`, the Potency result in assay [1], in [3], in assay [4], in assay [7], in assay [5] and in assay [6] was “inactive” in each case. The compound was called inactive in [2], in [8] and in [9].

As for `COC(=O)Cc1ccccc1`, the Potency entry in [1], in [3], in [4], in [5] and in [6] was “inactive” throughout. Moreover, the result in [2] was inactive.

In the case of `CC(C)(C)CC(C)(C)c1ccc(O)cc1`, the Potency was 34.7 µM (active) in assay [1]; 27.5 µM (active) in assay [3]; 54.8 µM (active) and inactive in assay [5]; 49 µM (active) in assay [6]. Moreover, the call in assay [2], in [8] and in [9] was inactive. Further, the Potency entry in assay [4] was “inactive”.

On to `NP(N)(=O)NC(=O)c1ccc(F)cc1`, for which the Potency result in [1], in assay [3], in assay [4] and in assay [6] was “inactive” throughout. For the same compound, the call in assay [2] was inactive.

As for `CC(CC(C(N)=O)(c1ccccc1)c1ccccc1)N(C)C` (centres undefined), the Potency entry in assay [1], in assay [3], in assay [4], in assay [5], in [6] and in [10] was “inactive” each time. Further, the result in assay [2] and in assay [9] was inactive.

As for `CCOP(=S)(OCC)Oc1ccc(S(C)=O)cc1` (centres undefined), the Potency entry in [1], in assay [3], in assay [4], in [6] and in assay [10] was “inactive” each time. The compound was classed as inactive in assay [2] and in assay [9].

With `CN1C(=O)CN=C(c2ccccc2)c2cc([N+](=O)[O-])ccc21`, the Potency result in assay [1], in assay [3], in assay [4] and in [6] was “inactive” each time. For the same compound, in assay [2], the compound was called inactive.

On to `CC[N+]1(C)CCCC(OC(=O)C(O)(c2ccccc2)c2ccccc2)C1` (centres undefined), for which the Potency result in assay [1], in assay [3], in [4], in assay [5], in assay [6] and in [10] was “inactive” throughout. Besides, the compound was classed as inactive in [2].

In the case of `C=CC(=O)NC(C)(C)CC(C)=O`, the Potency entry in [1], in assay [3], in assay [4], in assay [5], in [6] and in [10] was “inactive” in each case. Besides, the outcome in [2] and in assay [9] was inactive.

In the case of `C[Si](Cn1cncn1)(c1ccc(F)cc1)c1ccc(F)cc1`, in assay [1], the Potency result was “inactive”. The compound was classed as inactive in assay [2] and in [8]. For the same compound, in [3], the Potency is 38.9 µM (active).

With `CCCCCCCCP(=O)(O)O`, the Potency entry in [1], in assay [3], in assay [4], in assay [6] and in [10] was “inactive” throughout. The result in assay [2] was inactive.

Take `CCOP(=O)(SC(C)CC)N1CCSC1=O` (centres undefined): the Potency result in assay [1], in assay [3], in assay [4], in [5], in assay [6] and in assay [10] was “inactive” each time. Also, the call in assay [2] was inactive.

Consider `CCCSP(=S)(OCC)Oc1ccc(SC)cc1` (centres undefined), for which the Potency result in assay [1], in assay [3], in assay [7], in [5], in assay [6] and in assay [10] was “inactive” each time. The compound was called inactive in [2], in assay [8] and in assay [9].

For the compound `C=CCN1C[C@H](C)N([C@H](c2ccc(C(=O)N(CC)CC)cc2)c2cccc(OC)c2)C[C@H]1C`, the Potency result in assay [1], in [3], in assay [4], in assay [6] and in assay [10] was “inactive” throughout. The outcome in [2] and in assay [9] was inactive.

For `C[C@]12CC[C@H]3[C@@H](CCC4=CC(=O)CC[C@@H]43)[C@@H]1CC[C@@H]2OC(=O)CCc1ccccc1`, the Potency result in assay [1], in assay [3], in assay [4], in [5], in [6] and in [10] was “inactive” in each case. Besides, in assay [2], the compound was called inactive.

With `C=C(Cl)Cl`, the Potency result in assay [1], in assay [3], in assay [4] and in [6] was “inactive” in each case. Besides, in assay [2], the compound was classed as inactive.

For the compound `CC(C)(c1ccccc1)c1cc(-n2nc3ccccc3n2)c(O)c(C(C)(C)c2ccccc2)c1`, the Potency result in [1], in assay [3], in assay [4], in assay [5], in [6] and in assay [10] was “inactive” each time. Further, in [2], the result was inactive.

Take `Cc1cccc(C)c1NC1=NCCCS1`: the Potency result in assay [1], in [3], in [4], in [5], in [6] and in assay [10] was “inactive” throughout. Moreover, the result in assay [2] and in assay [9] was inactive.

With `COCc1cnc(C2=NC(C)(C(C)C)C(=O)N2)c(C(=O)O)c1` (centres undefined), the Potency result in assay [1], in [3], in assay [7], in assay [5], in assay [6] and in assay [10] was “inactive” throughout. Moreover, the compound was called inactive in assay [2], in assay [8] and in assay [9].

Source of the values: PubChem BioAssay (Tox21).
